Measured values: PubChem BioAssay AID588492 (Sanford-Burnham Center for Chemical Genomics, 2011)
The whole screen tested about 360,000 compounds, of which about 2,300 (0.64%) were called active. Shown is part of a subset that was picked to be rich in actives. Values without a mark were called inactive.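 How the source made its calls: active means compounds giving at least 50% protection of heart cells from peroxide-induced death in the single-dose screen, raw or plate-pattern-corrected value; inactive means the rest.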

assay: cardioprotection against H2O2-induced cell death, primary screen, uHTS, H9c2 cells, ATPLite luminescence (AID 588492); conditions: H9c2 cardiomyocytes, H2O2 injury protection, 2 h, at 20 µM, active compounds read high;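 further: 0% = DMSO wells with peroxide and 100% = DMSO wells without peroxide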

Row | Structure (SMILES) | protection from H2O2 cell death
1 | CCc1nc2ccc(C(=O)N(C)Cc3ccco3)cn2c1N(C)C(=O)Cc1ccccc1 | -2.1%
2 | Cc1cc(C)nc(Nc2n[nH]c(-c3ccccc3N)n2)n1 | -9.5%
3 | CN1CCNC(=O)C1CC(=O)N1CC=C(c2ccc(F)cc2)CC1 (centres undefined) | -0.1%
4 | Cc1ccc(C(=O)N/C(=C/c2ccc(-c3cccc([N+](=O)[O-])c3)o2)C(=O)NCCCN(C)C)cc1 | -22.6%
5 | CC(C)c1cc(N=O)cc(C(C)C)c1O | -7%
6 | Cc1nc2c(-c3ccc(F)cc3)c(C)nn2c(C)c1CCC(=O)NCc1ccco1 | 2.6%
7 | COC(=O)c1c(C(=O)OC)c2n(c1C)CCS2 | -0.3%
8 | CC(=O)Nc1cccc(-c2nc3ccccc3s2)c1C | -3.3%
9 | O=C(c1ccc(O)cc1)c1ccc(C(=O)O)c(C(=O)O)c1 | 5.7%
10 | Cc1cccc(C)c1NC(=O)CNC(=O)c1ccc2c(c1)OCCO2 | 0.8%
11 | O=C(CCN1C(=O)C2C3C=CC(C3)C2C1=O)Nc1ccccc1F (centres undefined) | -1.8%
12 | CS(=O)(=O)N1CCc2nc(-c3ccccc3)sc2C1 | -1.4%
13 | COc1cccc(-c2ccc(SCC(=O)N3CCN(c4ccccc4)CC3)nn2)c1 | 53.9% (active)
14 | Cc1ccc(NC(=O)c2sc3nc(N)c(C#N)cc3c2N)cc1 | -0.8%
15 | COc1ccc(-n2c(SCC(=O)OC(C)C)nnc2-c2ccccn2)cc1 | 4%
16 | O=C(COC(=O)Cn1[nH]c(=O)c2ccccc2c1=O)Nc1ncc(Cl)cc1Cl | 79.9% (active)
17 | COc1cccc(/C=C(/CC(=O)Nc2ccc(N3CCOCC3)cc2)c2nc3ccccc3s2)c1 | -4.6%
18 | Cc1onc(-c2ccccc2Cl)c1C(=O)OCc1nnc(-c2ccccc2)o1 | -13.6%
19 | O=C(COC(=O)Cn1[nH]c(=O)c2ccccc2c1=O)Nc1c(Cl)cccc1C(F)(F)F | 88.6% (active)
20 | COc1cc(/C=N/NC(=O)c2cccnc2)ccc1OC(=O)c1cccc(Br)c1 | 27.2%
21 | Cc1ccc(OCC(=O)Nc2ccc3oc(=O)ccc3c2)cc1C | 0.6%
22 | Cc1cc(=O)oc2c(C)c(OCC(=O)NCCc3ccc(S(N)(=O)=O)cc3)ccc12 | -0.5%
23 | COc1ccc(-c2cc(C(=O)N(C)Cc3ccc(OC)c(OC)c3OC)c3ccccc3n2)cc1OC | 67.1% (active)
24 | O=C(CCc1nnc(CCCCc2ccccc2)o1)NC(c1cccnc1)C(F)(F)F (centres undefined) | 0.8%
25 | COc1ccc(S(=O)(=O)N(CC(=O)N/N=C/c2ccc(C(=O)O)cc2)Cc2ccccc2)cc1OC | -0.7%
26 | O=C(CN(c1ccc2c(c1)OCCO2)S(=O)(=O)c1ccccc1)Nc1ccc2c(c1)OCO2 | 79.8% (active)
27 | O=[N+]([O-])c1ccc2c(c1)C(N1CCOCC1)/C(=C/C1(O)CCCCC1)O2 (centres undefined) | 1.3%
28 | Cc1c(CC(=O)N2CCN(C(=O)C3COc4ccccc4O3)CC2)c(=O)oc2c(O)c(O)ccc12 (centres undefined) | 61.9% (active)
29 | COc1ccc(C(=O)Nc2ccc(C(=O)NCC3CCCO3)cc2)c(OC)c1OC (centres undefined) | 10.2%
